The panel holds about 83,000 compounds, 20% with a hit somewhere; the sample as a whole holds those more often.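 Plates (96-well) were seeded with cells, treated with compound at one concentration, and incubated for 48 hours before percent growth was determined.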 A number with no mark means an inactive call. Calls of active or inactive are those of the source. How the source made its calls: active means growth percent below 10; inactive means the rest.
tested on: HL-60(TB) leukemia; assay: NCI-60 one-dose screen, 48 h (100 = growth as untreated, 0 = no growth, -100 = all killed); settings: 10 µM unless noted

SMILES | growth
CC/C=C/C/C=C/C/C=C/C/C=C/C/C=C/C/C=C/CCC(=O)Nc1ccn([C@@H]2O[C@H](CO)[C@@H](O)C2(F)F)c(=O)n1 | -16.1% (active)
O=C(C(Br)Br)C(Br)C(Br)c1ccccc1 (stereo not given) | 88.8%
COc1ccc(C/C(C)=C(/c2ccc(OCCN3CCCCCC3)cc2)c2ccc(OC(=O)c3ccccc3)cc2)cc1 | 68.7%
COc1ccc2cc(-c3ccc(C(=O)NN)c(C)n3)ccc2c1 | 104%
Cc1cc2cccnc2c2ncccc12 | -11.4% (active)
Cc1ccc(S(=O)(=O)N/N=C2\CC3CCC2(C)C3(C)C)cc1 (stereo not given) | 116%
NC[C@@](O)(c1ccc(Cl)cc1)c1ccc(-c2cn[nH]c2)cc1 | -42.8% (active)
O=C(CSc1nc2sc3c(c2c(=O)n1-c1ccc(Cl)cc1)CCCC3)Nc1nc(-c2cccc(Br)c2)cs1 | 101%
CCCNCCC(C)=O | 108%
COc1ccc(/C=c2\c(=O)n(-c3ccccc3)c3nn4c(n23)=NNC42CCCCC2)cc1 | 110%
C=CCn1c(-c2ccc(-c3nc4ccc(C)cc4[nH]3)cc2)n[nH]c1=S | 110%
O=c1c2c3c(sc2n2c(-c4cc(-c5ccccc5)no4)nnc2n1Cc1ccccc1)CCCC3 | 72.8%
CC(C)C(NC(=O)C1(NC(=O)OCc2ccccc2)CCCC1)C(=O)O (stereo not given) | 90.8%
CSC1=C(N)C(=O)c2[nH]cc(CO)c2C1=N | -28.1% (active)
COc1ccc2nc3c(n2c1)C(=O)C(=O)c1ccccc1-3 | -48.9% (active)

Source: PubChem BioAssay (NCI)
